Results as given in PubChem BioAssay (Tox21).
Records with an inconclusive call do not appear. Calls of active or inactive are those of the source. Unless noted, calls come from the whole dose curve.

Key:
[1] = Nuclear factor erythroid 2-related factor 2/antioxidant responsive element (Nrf2/ARE) small molecule agonists: qHTS cell viability counter screen in human keratinocytes (AID 1919968; active = well fitted curve in the direction sought with a large enough effect in the repeat runs; an effect the other way counts as inactive or inconclusive; note: nearly all actives have a fitted effect of over 55% in size)
Outline: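 In human HaCaT keratinocytes stably expressing an ARE-driven luciferase, compound exposure lasted 23 h at 37 C under 5% CO2. Viable cells are quantified with a protease-based fluorogenic reagent (CellTiter-Fluor) read 1 h after addition.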

[2] = Nuclear factor erythroid 2-related factor 2/antioxidant responsive element (Nrf2/ARE) small molecule agonists: luciferase reporter gene qHTS assay in human keratinocytes (AID 1919969); note: nearly all actives have a fitted effect of over 35% in size; note: potency is the fitted concentration of half-maximal effect
[3] = target: Gonadotropin-releasing hormone receptor (Homo sapiens) (UniProt P30968); test: Human gonadotropin-releasing hormone receptor (GnRHR) small molecule agonists, calcium flux assay in GnRHR-HEK293 cells (AID 1920063); note: nearly all actives have a fitted effect of over 35% in size; note: potency is the fitted concentration of half-maximal effect
Outline: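 Intracellular calcium rise is the read-out: engineered human GnRHR HEK293 cells, dye-loaded, are exposed to DMSO-dissolved compounds and fluorescence at Ex/Em 480/540 is tracked for 3 min.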

[4] = target: KiSS-1 receptor (Homo sapiens) (UniProt Q969F8); test: Human kisspeptin (KISS1R) small molecule agonists, calcium flux assay in KISS1R-HEK293 cells (AID 1920064; active = well fitted curve in the direction sought with a large enough effect in the repeat runs; an effect the other way counts as inactive or inconclusive)
Outline: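 Concentration-response testing used 15 concentrations in triplicate on human KISS1R-expressing HEK293 cells. Calcium-dependent fluorescence (Ex/Em 480/540) was followed kinetically for 3 min after compound transfer.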

[5] = G protein-coupled receptor (GPCR) small molecule agonists, calcium flux assay: HEK293 wild type cell line counter screen (AID 1920065)
Outline: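 Fluorescence intensity signals activation. After overnight (18 h) culture and a 1 h calcium dye load at 37 C, compounds are added by pin tool and the plate read at 480/540 nm for 3 min in 1 s steps.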

[6] = p53 small molecule agonists, cell-based qHTS assay with human liver microsomes (AID 1963577)
Outline: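 Compounds act here after metabolic activation: human liver microsomes and NADPH, both at 0.5 mg/mL final, were co-added to p53RE-bla cells. Incubation ran 16 h at 37 C, followed by LiveBLAzer detection.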

[7] = p53 small molecule agonists, cell-based qHTS assay with rat liver microsomes (AID 1963578)
Outline: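 Read-out is beta-lactamase reporter fluorescence (LiveBLAzer, 2 h, room temperature, dark) in p53RE-bla cells treated 16 h at 37 C with compound, rat liver microsomes and NADPH, both 0.5 mg/mL final.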

[8] = p53 small molecule agonists, cell-based qHTS assay with human liver microsomes: qHTS cell viability counter screen (AID 1963579); note: nearly all actives have a fitted effect of over 45% in size
Outline: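 Cells carrying the p53 response-element beta-lactamase reporter are treated for 16 h at 37 C with test compounds in the presence of human liver microsomes and NADPH (both 0.5 mg/mL final); ATP-based CellTiter-Glo luminescence then reports viability.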

[9] = p53 small molecule agonists, cell-based qHTS assay with rat liver microsomes: qHTS cell viability counter screen (AID 1963580); note: nearly all actives have a fitted effect of over 45% in size
Outline: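 After the beta-lactamase ratio was read, CellTiter-Glo was added to the same wells and luminescence measured at 30 min; cells had been treated 16 h at 37 C with compounds, rat liver microsomes and NADPH (0.5 mg/mL final each).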

[10] = p53 small molecule agonists, cell-based qHTS assay: qHTS cell viability counter screen (AID 1963581); note: nearly all actives have a fitted effect of over 45% in size; note: potency is the fitted concentration of half-maximal effect
Outline: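 Luminescence from CellTiter-Glo, reflecting ATP content, serves as the cytotoxicity measure; it is taken after the 2 h reporter substrate step in HCT-116 p53RE-bla cells dosed for 16 h at 37 C.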

[11] = p53 small molecule agonists, cell-based qHTS assay (AID 1963582; active = well fitted activation curve with a large enough effect in the signal ratio in the repeat runs, not every such curve was filed as active; the % refers to the signal ratio)
Outline: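 After plating, p53RE-bla cells sat 5 h in the incubator; compounds or DMSO vehicle were pinned in; a 16 h incubation at 37 C followed; FRET substrate was added and, 2 h later at RT, fluorescence was measured.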

[12] = target: 5-hydroxytryptamine receptor 2A (Homo sapiens) (UniProt P28223); test: 5-hydroxytryptamine receptor 2A (HTR2A) small molecule agonists, cell-based qHTS assay (AID 1963587); note: nearly all actives have a fitted effect of over 30% in size
Outline: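 CHO cells stably expressing human HTR2A, plated 18 h, loaded with calcium dye 1 h at 37 C. Agonist mode: compounds added and intracellular calcium fluorescence recorded kinetically for 2 min at 1 sec intervals.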

[13] = target: Muscarinic acetylcholine receptor M1 (Homo sapiens) (UniProt P11229); test: Cholinergic receptor muscarinic 1 (CHRM1) small molecule agonists, cell-based qHTS assay (AID 1963589); note: nearly all actives have a fitted effect of over 35% in size; note: potency is the fitted concentration of half-maximal effect
Outline: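 Fluorescent calcium dye reports M1 activation in stably transfected CHO cells. Compounds, 15 concentrations, added after 1 h dye loading at 37 C; kinetic reading at 1 sec intervals.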

[14] = cAMP Responsive Elements (CRE) small molecule agonists, cell-based qHTS assay (AID 1963590)
Outline: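 Compound exposure lasted 3 h at 37 C/5% CO2 in CRE-bla HEK 293T cells grown in assay medium with 10% dialyzed FBS and 25 mM HEPES. Reporter signal came from LiveBLAzer B/G FRET substrate, 2 h, room temperature.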

[15] = cAMP Responsive Elements (CRE) small molecule antagonists, cell-based qHTS assay (AID 1963591; active = well fitted inhibition curve with a large enough effect in the signal ratio in the repeat runs, not every such curve was filed as active; the % refers to the signal ratio)
Outline: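 Stimulation used NKH477 at a final 0.25 uM for 3 h in compound-treated CRE-bla HEK293T cells, seeded 18 h beforehand. Reporter activity was measured with LiveBLAzer B/G FRET substrate after 2 h at room temperature.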

[16] = target: Beta-2 adrenergic receptor (Homo sapiens) (UniProt P07550); test: Adrenergic beta2 receptor (ADRB2) small molecule antagonists, cell-based qHTS assay (AID 1963592); note: series mostly up to about 92 µM; nearly all actives have a fitted effect of over 50% in size
Outline: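 Assay format: CHO-ADRB2 cells, 18-20hr seeding at 37C/5% CO2, then compound plus 1nM isoproterenol agonist mix for 0.5hr RT. Homogeneous time-resolved fluorescence cAMP detection after 1hr, expressed as 665/615 nm ratio.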

[17] = target: D(2) dopamine receptor (Homo sapiens) (UniProt P14416); test: Dopamine D2 receptor (DRD2) small molecule agonists, cell-based qHTS assay (AID 1963594); note: nearly all actives have a fitted effect of over 35% in size
Outline: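 HEK293 cells stably expressing human DRD2, pre-treated with PDE inhibitor Ro20-1724 (0.1 mM final) and compound 10 min at room temperature, then stimulated with NKH477 (200nM […]) for 30 min. cAMP read by HTRF (665/620 nm).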

[18] = target: D(2) dopamine receptor (Homo sapiens) (UniProt P14416); test: Dopamine D2 receptor (DRD2) small molecule antagonists, cell-based qHTS assay (AID 1963595; active = well fitted inhibition curve with a large enough effect in the signal ratio in the repeat runs, with a control signal flat; the % refers to the signal ratio)
Outline: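 DRD2-HEK293; 0.1 mM Ro20-1724; cpd 10 min RT; NKH477 200 nM + quinpirole 12 nM, 30 min RT; HTRF cAMP (cAMP-d2/anti-cAMP cryptate), 665/620 nm ratio after 1 h.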

[19] = target: Muscarinic acetylcholine receptor M1 (Homo sapiens) (UniProt P11229); test: Cholinergic receptor muscarinic 1 (CHRM1) small molecule antagonists, cell-based qHTS assay (AID 1963588); note: nearly all actives have a fitted effect of over 40% in size
Outline: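 Compounds were tested at 15 concentrations in three independent runs. Dye-loaded CHRM1-CHO cells were exposed 5 min at room temperature before stimulation by acetylcholine added at 50nM. Intracellular calcium was read kinetically on FDSS for 3 min.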

[20] = target: Beta-2 adrenergic receptor (Homo sapiens) (UniProt P07550); test: Adrenergic beta2 receptor (ADRB2) small molecule agonists, cell-based qHTS assay (AID 1963593);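 note: CHO cells stably overexpressing human ADRB2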
Outline: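 CHO cells stably over-expressing ADRB2 were plated overnight at 37C, then dosed with compounds plus a stimulation mix containing 100uM IBMX and 25uM Ro-20-1724 for 0.5hr at room temperature. cAMP was measured by HTRF competition, 1hr.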

Measured: Potency

Beta-2 adrenergic receptor (Homo sapiens), sequence (P07550 whole entry, looked up): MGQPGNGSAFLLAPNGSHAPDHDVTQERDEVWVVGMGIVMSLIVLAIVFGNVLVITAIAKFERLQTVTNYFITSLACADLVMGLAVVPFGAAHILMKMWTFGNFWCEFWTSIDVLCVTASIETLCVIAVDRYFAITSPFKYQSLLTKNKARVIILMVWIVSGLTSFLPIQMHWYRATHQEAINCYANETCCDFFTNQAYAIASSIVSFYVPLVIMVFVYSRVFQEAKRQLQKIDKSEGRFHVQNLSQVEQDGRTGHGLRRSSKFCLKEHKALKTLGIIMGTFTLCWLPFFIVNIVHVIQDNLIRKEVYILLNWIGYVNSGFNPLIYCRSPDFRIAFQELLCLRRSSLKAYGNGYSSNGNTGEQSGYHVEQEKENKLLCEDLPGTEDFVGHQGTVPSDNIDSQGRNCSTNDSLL
Muscarinic acetylcholine receptor M1 (Homo sapiens), sequence (P11229 whole entry, looked up): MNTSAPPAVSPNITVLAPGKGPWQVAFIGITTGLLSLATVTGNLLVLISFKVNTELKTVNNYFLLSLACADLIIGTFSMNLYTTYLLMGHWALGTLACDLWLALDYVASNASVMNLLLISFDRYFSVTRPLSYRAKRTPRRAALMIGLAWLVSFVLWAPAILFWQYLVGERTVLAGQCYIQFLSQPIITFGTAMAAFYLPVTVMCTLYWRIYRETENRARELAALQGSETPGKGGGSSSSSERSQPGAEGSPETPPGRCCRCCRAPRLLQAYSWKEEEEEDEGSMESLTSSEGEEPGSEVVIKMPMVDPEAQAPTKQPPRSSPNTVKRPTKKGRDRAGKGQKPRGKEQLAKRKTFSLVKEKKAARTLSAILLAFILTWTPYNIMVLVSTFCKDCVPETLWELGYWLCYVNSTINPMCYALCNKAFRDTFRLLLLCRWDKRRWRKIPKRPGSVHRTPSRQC
5-hydroxytryptamine receptor 2A (Homo sapiens), sequence (P28223 whole entry, looked up): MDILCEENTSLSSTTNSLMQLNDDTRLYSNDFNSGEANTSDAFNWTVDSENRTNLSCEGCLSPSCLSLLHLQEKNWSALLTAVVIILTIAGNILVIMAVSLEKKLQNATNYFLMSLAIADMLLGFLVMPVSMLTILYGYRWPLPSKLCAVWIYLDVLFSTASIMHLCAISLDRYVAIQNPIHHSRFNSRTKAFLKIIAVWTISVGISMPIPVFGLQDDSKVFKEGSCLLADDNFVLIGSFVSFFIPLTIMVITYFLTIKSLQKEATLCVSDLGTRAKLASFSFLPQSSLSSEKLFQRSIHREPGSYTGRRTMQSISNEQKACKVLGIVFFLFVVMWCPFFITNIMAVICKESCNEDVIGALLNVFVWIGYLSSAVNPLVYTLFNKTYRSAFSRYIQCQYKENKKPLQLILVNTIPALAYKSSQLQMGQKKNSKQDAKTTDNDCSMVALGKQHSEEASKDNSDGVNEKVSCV
D(2) dopamine receptor (Homo sapiens), sequence (P14416 whole entry, looked up): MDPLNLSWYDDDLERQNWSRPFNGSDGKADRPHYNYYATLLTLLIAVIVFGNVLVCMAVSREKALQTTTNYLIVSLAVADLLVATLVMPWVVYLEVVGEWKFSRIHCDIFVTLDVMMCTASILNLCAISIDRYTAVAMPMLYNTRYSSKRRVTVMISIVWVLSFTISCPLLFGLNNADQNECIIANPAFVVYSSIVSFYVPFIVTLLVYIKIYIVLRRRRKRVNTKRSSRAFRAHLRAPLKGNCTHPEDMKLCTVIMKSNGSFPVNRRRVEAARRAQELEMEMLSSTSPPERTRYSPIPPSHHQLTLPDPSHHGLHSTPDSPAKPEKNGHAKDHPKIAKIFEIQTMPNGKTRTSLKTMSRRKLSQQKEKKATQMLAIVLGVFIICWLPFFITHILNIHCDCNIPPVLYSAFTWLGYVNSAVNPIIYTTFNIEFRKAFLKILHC
KiSS-1 receptor (Homo sapiens), sequence (Q969F8 whole entry, looked up): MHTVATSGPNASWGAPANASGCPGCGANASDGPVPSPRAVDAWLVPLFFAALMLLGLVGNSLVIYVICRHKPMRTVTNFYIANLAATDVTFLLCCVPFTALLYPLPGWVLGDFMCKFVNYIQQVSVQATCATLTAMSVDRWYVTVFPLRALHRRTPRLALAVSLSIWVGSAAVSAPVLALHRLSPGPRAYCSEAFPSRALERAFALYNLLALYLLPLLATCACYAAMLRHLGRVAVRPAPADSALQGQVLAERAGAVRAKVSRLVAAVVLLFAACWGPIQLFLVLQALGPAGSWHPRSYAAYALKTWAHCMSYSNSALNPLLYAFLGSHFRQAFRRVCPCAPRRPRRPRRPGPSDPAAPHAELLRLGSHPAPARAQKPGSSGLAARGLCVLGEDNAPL
Gonadotropin-releasing hormone receptor (Homo sapiens), sequence (P30968 whole entry, looked up): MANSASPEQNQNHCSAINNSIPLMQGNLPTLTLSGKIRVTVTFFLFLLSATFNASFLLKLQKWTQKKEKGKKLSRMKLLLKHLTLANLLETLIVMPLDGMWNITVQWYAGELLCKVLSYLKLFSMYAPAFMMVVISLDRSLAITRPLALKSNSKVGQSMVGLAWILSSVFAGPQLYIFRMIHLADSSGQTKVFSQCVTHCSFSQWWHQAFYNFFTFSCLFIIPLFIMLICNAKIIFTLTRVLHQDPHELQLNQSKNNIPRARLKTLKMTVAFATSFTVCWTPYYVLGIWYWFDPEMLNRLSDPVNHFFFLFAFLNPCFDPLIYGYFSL

[O-][n+]1cccc(/C(Cl)=N/OC[C@@H](O)CN2CCCCC2)c1
not listed: [19] | [20]
inactive: all other assays above

CCc1cccc(C)c1N(C(=O)CS(=O)(=O)O)C(C)COC (centres undefined)
not listed: [13] | [17] | [20]
inactive: all other assays above

CC(C)[C@H](N)C(=O)OCCOCn1cnc2c(=O)[nH]c(N)nc21
active: [10] 1780 nM
not listed: [12] | [13] | [19]
inactive: all other assays above

Nc1nc2c(ncn2COCCO)c(=O)[nH]1
not listed: [12] | [13] | [18] | [19]
inactive: all other assays above

O=C1OC(=O)c2cc([N+](=O)[O-])ccc21
not listed: [19]
inactive: all other assays above

C=C(C)C(=O)OCC[N+](C)(C)C
active: [2] 60900 nM
not listed: [19]
inactive: all other assays above

CC(=O)OC(C)(C)C
not listed: [19] | [20]
inactive: all other assays above

CCC1C(=O)OCC1Cc1cncn1C (centres undefined)
not listed: [13] | [18] | [19]
inactive: all other assays above

COc1ccc(CCN(C)CCCC(C#N)(c2cc(OC)c(OC)c(OC)c2)C(C)C)cc1OC (centres undefined)
not listed: [12] | [15] | [17] | [18] | [19] | [20]
inactive: all other assays above

C=CC(=O)OCC[N+](C)(C)C
active: [3] 438 nM | [13] 43.8 nM
not listed: [19]
inactive: all other assays above
